PubChem BioAssay
Active and inactive are the calls of the source. Unless noted, the rule behind the calls is not given here.

Experiments:
[1] = A549 cell viability effects, profiling panel, calcein-AM fluorescence, 48 h, basal (AID 1162); conditions: higher = more signal; note: test concentration not given here
[2] = adipocyte viability effects, profiling panel, cell-based, 3T3-L1 adipocytes, calcein-AM fluorescence, 48 h, basal (AID 1163); conditions: 3T3-L1 adipocytes viability, higher = more signal; note: test concentration not given here
[3] = HepG2 cell viability effects, profiling panel, calcein-AM fluorescence, 48 h, basal (AID 1164); conditions: higher = more signal; note: test concentration not given here
[4] = MM1S cell viability effects, profiling panel, calcein-AM fluorescence, 48 h, basal (AID 1165); conditions: higher = more signal;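 note: viability of MM1S multiple myeloma cells under basal unstimulated conditions; test concentration not given here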
[5] = basal RPMI8226 viability, no added stimulus, profiling panel, cell-based, calcein-AM fluorescence, 48 h, PK04 Diversity Set (AID 1166); conditions: RPMI8226 myeloma viability, higher = more signal;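 note: cells grown under basal conditions without added stimulus; test concentration not given here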
[6] = basal HepG2 mitochondrial membrane potential changes, profiling panel, cell-based, JC-1 fluorescence, 24 h, 100 nL compound (AID 1167); conditions: higher = more signal; note: test concentration not given here
[7] = basal 3T3-L1 adipocyte mitochondrial potential changes, profiling panel, cell-based, JC-1 fluorescence, 3T3-L1 adipocytes, 24 h, 100 nL compound (AID 1168); conditions: JC-1 mitochondrial fluorescence, higher = more signal, called active from +8 up or from −8 down; note: test concentration not given here
[8] = basal RPMI8226 mitochondrial membrane potential changes, profiling panel, cell-based, JC-1 fluorescence, 24 h, 100 nL compound (AID 1169); conditions: RPMI8226 myeloma, JC-1 mitochondrial potential fluorescence, higher = more signal; note: test concentration not given here
[9] = basal MM1S mitochondrial membrane potential changes, profiling panel, cell-based, JC-1 fluorescence, 24 h, 100 nL compound (AID 1170); conditions: higher = more signal; note: test concentration not given here
[10] = A549 lung cancer cell viability effects, profiling panel, resazurin fluorescence, 24 h, PK04 Diversity Set (AID 1171); conditions: higher = more signal, called active from +8 up or from −8 down; note: test concentration not given here
[11] = HepG2 liver cancer cell viability effects, profiling panel, resazurin fluorescence, 24 h, PK04 Diversity Set (AID 1172); conditions: higher = more signal; note: test concentration not given here
[12] = basal S. cerevisiae growth modulation, no modifier, primary screen, OD600, strain BY4716, 24 h, basal condition (AID 1173); conditions: OD600, 24 h, higher = more signal, called active from +8 up or from −8 down
[13] = MM1S myeloma cell viability, profiling panel, resazurin fluorescence, basal, 24 h, PK04 Diversity Set (AID 1174); conditions: higher = more signal, called active from +8 up or from −8 down;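 note: MM1S multiple myeloma cell line; test concentration not given here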
[14] = target: Dihydroorotate dehydrogenase (quinone), mitochondrial (Plasmodium falciparum (isolate 3D7)) (UniProt Q08210); experiment: PfDHODH enzyme inhibitors, primary screen, biochemical, C-terminal His tag, absorbance 600 nm (AID 1175); conditions: DCIP absorbance 600 nm, higher = more signal, called active from +8 up or from −8 down;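 note: recombinant parasite enzyme with a five histidine tag at its C terminus; test concentration not given here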
[15] = P. aeruginosa biofilm formation inhibitors, primary screen, strain PAO1, LB-PBS medium, absorbance 600 nm (AID 1176); note: test concentration not given here; conditions: P. aeruginosa PAO1 growth/biofilm, A600, 12 h; higher = more signal
[16] = S. cerevisiae RM11-1a growth modifiers, primary screen, strain RM11-1a, OD600, basal, 24 h (AID 1177); conditions: OD600, 24 h, higher = more signal, called active from +8 up or from −8 down;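 note: cultures grown under basal conditions with no added stressor; test concentration not given here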
[17] = E. coli acrAB mutant growth effects, primary screen, E. coli filamentation inducers, strain DRC39, OD650, 24 h (AID 1178); conditions: higher = more signal, called active from +8 up or from −8 down;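 note: growth measured as culture turbidity by optical density at 650 nm; test concentration not given here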
[18] = E. coli acrAB mutant growth effects, primary screen, E. coli filamentation inducers, strain DRC39, OD650, 48 h (AID 1179);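 note: screen aims at cell division blockers that make cells filament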; conditions: E. coli DRC39 delta-acrAB growth, higher = more signal, called active from +8 up or from −8 down
[19] = RPMI8226 myeloma cell viability, profiling panel, resazurin fluorescence, basal, 24 h, PK04 Diversity Set (AID 1180); conditions: higher = more signal;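 note: RPMI8826 multiple myeloma cell line at 5000 cells per well; test concentration not given here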
[20] = target: E3 ubiquitin-protein ligase XIAP (Homo sapiens) (UniProt P98170); experiment: XIAP binders, primary screen, biophysical, small-molecule microarray, fluorescence 635 nm (AID 1181); conditions: small-molecule microarray binding, higher = more signal;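 note: score merges 667 nm emission and signal to noise over triplicate slides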
Chain of E3 ubiquitin-protein ligase XIAP (Homo sapiens) (P98170 whole entry, looked up): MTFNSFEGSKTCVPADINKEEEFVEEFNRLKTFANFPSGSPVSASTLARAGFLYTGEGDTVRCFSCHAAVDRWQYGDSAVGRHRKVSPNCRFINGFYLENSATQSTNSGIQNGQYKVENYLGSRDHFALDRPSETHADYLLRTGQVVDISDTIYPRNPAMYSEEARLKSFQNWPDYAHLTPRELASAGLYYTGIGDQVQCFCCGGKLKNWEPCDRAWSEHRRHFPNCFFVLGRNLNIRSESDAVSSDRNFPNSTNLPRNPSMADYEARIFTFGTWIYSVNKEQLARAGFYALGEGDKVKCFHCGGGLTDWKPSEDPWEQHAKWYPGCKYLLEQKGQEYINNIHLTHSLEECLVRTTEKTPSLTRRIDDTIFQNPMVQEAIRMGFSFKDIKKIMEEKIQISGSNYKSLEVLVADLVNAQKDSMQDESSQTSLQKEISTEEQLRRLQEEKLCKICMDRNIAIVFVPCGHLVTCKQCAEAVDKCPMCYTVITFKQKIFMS

Chain of Dihydroorotate dehydrogenase (quinone), mitochondrial (Plasmodium falciparum (isolate 3D7)) (Q08210 whole entry, looked up): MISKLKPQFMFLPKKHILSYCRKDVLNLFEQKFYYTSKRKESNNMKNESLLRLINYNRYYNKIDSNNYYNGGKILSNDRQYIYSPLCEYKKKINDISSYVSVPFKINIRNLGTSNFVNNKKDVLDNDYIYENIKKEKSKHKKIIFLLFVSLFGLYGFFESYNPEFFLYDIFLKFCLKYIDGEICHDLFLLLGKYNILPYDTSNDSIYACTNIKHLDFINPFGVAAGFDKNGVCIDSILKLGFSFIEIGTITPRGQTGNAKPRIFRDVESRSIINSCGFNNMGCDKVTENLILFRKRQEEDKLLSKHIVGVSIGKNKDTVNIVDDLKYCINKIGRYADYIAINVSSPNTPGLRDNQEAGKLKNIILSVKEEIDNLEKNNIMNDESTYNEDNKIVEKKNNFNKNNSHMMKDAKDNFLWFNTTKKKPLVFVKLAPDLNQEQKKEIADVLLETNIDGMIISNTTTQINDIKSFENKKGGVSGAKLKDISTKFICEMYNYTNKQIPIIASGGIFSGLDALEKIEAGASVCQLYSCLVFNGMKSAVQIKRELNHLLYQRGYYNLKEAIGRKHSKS

Row | SMILES | z-score [1] | z-score [2] | z-score [3] | z-score [4] | z-score [5] | z-score [6] | z-score [7] | z-score [8] | z-score [9] | z-score [10] | z-score [11] | z-score [12] | z-score [13] | composite z-score [14] | z-score [15] | z-score [16] | z-score [17] | z-score [18] | z-score [19] | composite z-score [20]
1 | COc1ccc([Si](C)(C)[C@H]2[C@H](CC(=O)N3CCC[C@H]3CO)O[C@@]3(C(=O)N(Cc4ccc(N5C(=O)c6cccc7cccc5c67)cc4)c4ccccc43)[C@@H]2C)cc1 | -0.706 | 0.867 | -0.154 | -2.87 | -4.2 | 2.16 | 1.44 (inactive) | -1.1 | 0.28 | -1.28 (inactive) | -1.83 | 0.147 (inactive) | -1.61 (inactive) | -1.84 (inactive) | 0.189 (inactive) | 1.02 (inactive) | -0.788 (inactive) | -0.848 (inactive) | -1.16 | -0.392
2 | NCCCCCCNC(=O)[C@H]1C[C@H]2C(=O)N3CCC[C@H]3C(=O)N2[C@H]1c1ccc(O)cc1 | -0.194 | 1.14 | -1.01 | -0.346 | -0.707 | -0.806 | -1.34 (inactive) | 0.26 | 0.698 | -0.608 (inactive) | -0.541 | -0.438 (inactive) | -0.431 (inactive) | -0.245 (inactive) | -0.0059 (inactive) | -1.09 (inactive) | 0.0967 (inactive) | -0.676 (inactive) | -0.508 | -0.223
3 | COC(=O)[C@@]1(Cc2ccc(OC)cc2)[C@H]2c3cc(C(=O)N4CCCC4)n(CCF)c3C[C@H]2CN1C(=O)c1ccccc1 | -1.41 | 1.71 | -0.336 | 0.0026 | -1.05 | 3.33 | -1.65 (inactive) | -0.178 | -0.0401 | -1.55 (inactive) | -0.952 | 1.1 (inactive) | -2.21 (inactive) | 0.0648 (inactive) | 1.06 (inactive) | 0.977 (inactive) | -1.52 (inactive) | -1.09 (inactive) | -1.72 | -0.0471
4 | CN(C)CCCCNC(=O)[C@H]1C[C@H]2C(=O)N[C@@H](CCCC[N+](C)(C)C)C(=O)N2[C@H]1c1cccc(OCCO)c1 | -0.532 | 0.067 | -0.491 | -0.845 | 0.54 | -1.18 | -0.333 (inactive) | -0.674 | -0.448 | 0.0625 (inactive) | 0.49 | 0.168 (inactive) | 0.505 (inactive) | -0.119 (inactive) | 1.06 (inactive) | -0.557 (inactive) | -0.163 (inactive) | -0.853 (inactive) | -0.0588 | -0.243
5 | C=C(/C(=C/C[C@@H](OC(=O)c1ccncc1)c1cccc(OCCO)c1)c1cc(C(=O)OC)ccc1OC)C(C)C | 1.49 | 0.358 | 1.21 | -2.98 | -2.77 | 2.71 | 0.544 (inactive) | -0.303 | -1.02 | 0.804 (inactive) | 0.677 | -0.243 (inactive) | -0.261 (inactive) | -2.04 (inactive) | 1.16 (inactive) | 0.0342 (inactive) | 2.07 (inactive) | 1.42 (inactive) | 0.301 | -0.107
6 | COCCCNC(=O)[C@@H]1c2ccccc2C(=O)N(c2ccc(C)cn2)[C@H]1c1ccc(CO)cc1 | 0.212 | 1.23 | -0.357 | -1.04 | -0.57 | -0.569 | -0.916 (inactive) | 0.83 | 0.484 | -0.708 (inactive) | -1.23 | 0.357 (inactive) | 0.507 (inactive) | 0.293 (inactive) | 0.242 (inactive) | 0.169 (inactive) | -0.541 (inactive) | -0.856 (inactive) | 0.162 | -0.195
7 | CC(C)(C)OC(=O)CC[C@@]1(C(=O)N2CCCCC2)N=C(c2ccc(OCCCO)cc2)O[C@@H]1c1ccccc1CN=[N+]=[N-] | 0.708 | -0.125 | 1.25 | -3.47 | -0.624 | 2.12 | -0.405 (inactive) | -0.863 | -0.995 | 0.642 (inactive) | 0.613 | 0.0243 (inactive) | 0.053 (inactive) | 0.113 (inactive) | -0.223 (inactive) | 0.978 (inactive) | -0.366 (inactive) | 0.831 (inactive) | 0.0127 | 0.183
8 | CCC[C@@H]1C[C@@]1(CCC)[C@@H](NC(=O)c1cccs1)c1ccc(Cl)cc1 | -0.162 | -0.608 | -0.892 | -2.77 | -4.78 | -0.52 | 0.028 (inactive) | -0.000314 | -0.386 | 4.94 (inactive) | 1.82 | -0.779 (inactive) | 1.19 (inactive) | -0.118 (inactive) | 0.852 (inactive) | 0.235 (inactive) | 0.279 (inactive) | 0.372 (inactive) | 2.95 | -0.193
9 | CC(C)C[C@H]1NC(=O)[C@H](C)NC(=O)[C@@]23C(=O)N[C@@H](Cc4ccccc4)C2[C@H](C)[C@@]2(C)O[C@H]2C3/C=C/C/C=C\CNC1=O (stereo not given in full) | -0.0541 | 0.392 | -0.17 | -0.36 | -0.659 | -0.482 | -0.752 (inactive) | -0.0616 | 1.34 | -0.271 (inactive) | -0.594 | -0.49 (inactive) | 0.0114 (inactive) | -0.401 (inactive) | 0.413 (inactive) | -0.837 (inactive) | -0.599 (inactive) | -0.555 (inactive) | 0.154 | 0.0822
